The record followed here is paper PMC7862700, “An all-to-all approach to the identification of sequence-specific readers for epigenetic DNA modifications on cytosine”.

Common to all, as to assay: DAPPL (digital affinity profiling via proximity ligation, sequencing); 10 mM Tris-HCl pH 7.5, 50 mM NaCl, 1 mM DTT, 4% glycerol, room temperature, 30 min; GST-TFs on glutathione beads, 16-mer random dsDNA library, 0.1% formaldehyde crosslink after washing; high values mean tight binding
What all share (details): protein: recombinant; tags: N-terminal GST; dsDNA, one strand shown

One test has as its target T1, ERF (Homo sapiens, UniProt P50548 1-548).
T1 sequence: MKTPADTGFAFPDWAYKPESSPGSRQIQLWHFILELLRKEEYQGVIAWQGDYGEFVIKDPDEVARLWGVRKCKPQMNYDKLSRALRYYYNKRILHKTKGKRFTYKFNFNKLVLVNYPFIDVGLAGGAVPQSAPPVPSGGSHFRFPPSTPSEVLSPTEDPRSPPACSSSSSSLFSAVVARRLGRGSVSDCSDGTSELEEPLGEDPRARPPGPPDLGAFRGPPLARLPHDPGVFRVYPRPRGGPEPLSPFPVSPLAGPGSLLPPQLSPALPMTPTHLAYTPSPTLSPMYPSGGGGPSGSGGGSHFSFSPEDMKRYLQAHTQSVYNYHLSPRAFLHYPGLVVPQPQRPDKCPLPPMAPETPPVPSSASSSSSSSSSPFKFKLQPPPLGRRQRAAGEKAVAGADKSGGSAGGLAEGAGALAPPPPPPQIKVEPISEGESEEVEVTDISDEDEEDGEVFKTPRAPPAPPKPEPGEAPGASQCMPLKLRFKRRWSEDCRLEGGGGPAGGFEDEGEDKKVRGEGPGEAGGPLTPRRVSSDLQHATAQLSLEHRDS
An outline of the steps: (§1)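 Human transcription factors carrying a GST fusion were produced in yeast, bound to glutathione beads, tagged with DNA barcodes and pooled together with a tag-only sample. Each pool was held with 200 nmole of a random double-stranded 16-mer DNA library in Tris/NaCl/DTT/glycerol buffer for 30 min at room temperature, then washed, crosslinked in 0.1% formaldehyde, proximity-ligated with BsaI/T4 ligase (1 h, 37 °C), PCR-amplified and sequenced on an Illumina NextSeq500. Binding signal is the read frequency of each hexamer for a given factor divided by its frequency in the tag-only sample.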

Another test deals with T2, ETV3L (Homo sapiens, UniProt Q6ZN32 1-361).
T2 sequence: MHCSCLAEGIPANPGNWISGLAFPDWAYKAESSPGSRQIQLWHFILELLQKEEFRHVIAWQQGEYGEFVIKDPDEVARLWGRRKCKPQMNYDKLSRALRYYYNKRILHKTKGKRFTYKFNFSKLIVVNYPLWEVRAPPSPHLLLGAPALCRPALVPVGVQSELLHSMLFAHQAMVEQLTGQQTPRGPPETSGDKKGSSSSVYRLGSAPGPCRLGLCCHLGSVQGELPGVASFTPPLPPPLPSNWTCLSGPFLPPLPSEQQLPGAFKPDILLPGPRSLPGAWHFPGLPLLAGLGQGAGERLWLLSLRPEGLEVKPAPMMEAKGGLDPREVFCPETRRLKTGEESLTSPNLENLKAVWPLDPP
The essentials:
as §1

Another test has as its target T3, ETS2 (Homo sapiens, UniProt P15036 1-469).
T3 sequence: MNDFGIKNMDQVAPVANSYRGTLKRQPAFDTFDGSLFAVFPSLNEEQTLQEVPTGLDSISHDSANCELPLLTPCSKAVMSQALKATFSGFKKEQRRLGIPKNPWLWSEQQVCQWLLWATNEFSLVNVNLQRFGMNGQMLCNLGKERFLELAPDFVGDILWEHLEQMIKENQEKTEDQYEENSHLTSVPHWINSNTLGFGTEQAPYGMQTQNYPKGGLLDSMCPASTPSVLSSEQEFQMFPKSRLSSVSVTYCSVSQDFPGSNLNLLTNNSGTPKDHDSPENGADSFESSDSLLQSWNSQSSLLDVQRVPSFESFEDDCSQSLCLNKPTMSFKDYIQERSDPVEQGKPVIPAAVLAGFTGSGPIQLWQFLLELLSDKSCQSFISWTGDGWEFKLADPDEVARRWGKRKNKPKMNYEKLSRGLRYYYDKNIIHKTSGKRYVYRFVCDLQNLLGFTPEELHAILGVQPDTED
The essentials:
as §1

The target in another test is T4, SPDEF (Homo sapiens, UniProt O95238 1-335).
T4 sequence: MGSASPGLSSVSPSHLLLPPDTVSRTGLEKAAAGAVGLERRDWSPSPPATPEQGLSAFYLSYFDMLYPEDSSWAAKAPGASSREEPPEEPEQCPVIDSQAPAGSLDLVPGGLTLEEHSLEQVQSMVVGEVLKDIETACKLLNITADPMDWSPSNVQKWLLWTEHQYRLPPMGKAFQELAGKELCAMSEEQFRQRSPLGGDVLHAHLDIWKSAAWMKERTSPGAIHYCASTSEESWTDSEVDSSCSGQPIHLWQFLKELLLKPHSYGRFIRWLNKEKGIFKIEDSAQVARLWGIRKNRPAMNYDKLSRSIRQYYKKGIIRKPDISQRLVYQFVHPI
The essentials:
as §1

The target of another test is T5, ETV7 (Homo sapiens, UniProt Q9Y603 1-341).
T5 sequence: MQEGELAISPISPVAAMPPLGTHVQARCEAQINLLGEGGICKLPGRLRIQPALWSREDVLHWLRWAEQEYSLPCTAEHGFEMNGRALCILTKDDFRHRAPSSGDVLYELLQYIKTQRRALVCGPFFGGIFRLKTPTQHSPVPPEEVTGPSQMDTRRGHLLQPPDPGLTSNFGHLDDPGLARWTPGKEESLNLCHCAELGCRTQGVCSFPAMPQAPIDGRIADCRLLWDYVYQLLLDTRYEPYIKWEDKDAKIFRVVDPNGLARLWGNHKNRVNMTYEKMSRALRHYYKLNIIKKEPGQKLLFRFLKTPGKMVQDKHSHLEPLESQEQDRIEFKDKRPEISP
An outline of the steps: as §1

For another test, the target named is T6, ELF5 (Homo sapiens, UniProt Q9UKW6-2 1-255).
T6 sequence: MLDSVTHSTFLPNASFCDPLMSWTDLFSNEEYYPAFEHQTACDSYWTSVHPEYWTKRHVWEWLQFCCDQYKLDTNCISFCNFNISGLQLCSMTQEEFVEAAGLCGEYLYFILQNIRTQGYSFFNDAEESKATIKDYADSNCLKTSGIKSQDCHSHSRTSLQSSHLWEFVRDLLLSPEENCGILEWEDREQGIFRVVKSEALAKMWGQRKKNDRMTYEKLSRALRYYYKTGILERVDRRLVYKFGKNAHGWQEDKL
An outline of the steps: as §1

The target of a further test is T7, ETV3 (Homo sapiens, UniProt P41162-2 1-143).
T7 sequence: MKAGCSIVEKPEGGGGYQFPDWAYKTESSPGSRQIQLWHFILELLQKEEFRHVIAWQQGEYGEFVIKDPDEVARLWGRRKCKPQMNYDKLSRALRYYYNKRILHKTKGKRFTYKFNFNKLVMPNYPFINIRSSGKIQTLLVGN
The essentials:
as §1

In another test the target is ETV6 (Homo sapiens, UniProt P41212 1-452). An outline of the steps:
as §1

ETV6, sequence (P41212 whole entry): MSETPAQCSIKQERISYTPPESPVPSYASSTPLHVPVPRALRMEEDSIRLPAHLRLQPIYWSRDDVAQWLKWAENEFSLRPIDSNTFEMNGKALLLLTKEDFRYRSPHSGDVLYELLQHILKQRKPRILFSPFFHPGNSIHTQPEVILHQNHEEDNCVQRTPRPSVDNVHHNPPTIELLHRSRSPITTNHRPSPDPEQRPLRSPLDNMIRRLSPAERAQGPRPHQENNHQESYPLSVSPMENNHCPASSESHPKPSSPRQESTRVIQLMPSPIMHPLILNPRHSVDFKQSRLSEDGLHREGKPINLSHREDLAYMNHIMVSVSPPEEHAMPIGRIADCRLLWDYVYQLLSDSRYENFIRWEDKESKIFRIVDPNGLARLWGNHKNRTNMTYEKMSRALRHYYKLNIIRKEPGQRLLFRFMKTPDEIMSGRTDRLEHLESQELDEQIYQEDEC

As for TTCCAC, the binding signal in the test with ERF is 1.38 fold enrichment (6-mer frequency, TF over GST control); with ETV3L it was 1.54 fold enrichment (6-mer frequency, TF over GST control); in the test with ETS2 it was 1.44 fold enrichment (6-mer frequency, TF over GST control); with SPDEF, 1.36 fold enrichment (6-mer frequency, TF over GST control); with ETV7, 1.31 fold enrichment (6-mer frequency, TF over GST control); in the test with ELF5, 1.51 fold enrichment (6-mer frequency, TF over GST control). For the same sequence, the binding signal with ETV3 was 1.46 fold enrichment (6-mer frequency, TF over GST control); in the test with ETV6, 1.47 fold enrichment (6-mer frequency, TF over GST control).

ATTCGT: the binding signal is 1.22 fold enrichment (6-mer frequency, TF over GST control) with ERF; 1.16 fold enrichment (6-mer frequency, TF over GST control) with ETV3L; 1.26 fold enrichment (6-mer frequency, TF over GST control) in the test with ETS2; 1.18 fold enrichment (6-mer frequency, TF over GST control) with SPDEF; 1.34 fold enrichment (6-mer frequency, TF over GST control) with ETV7; 1.11 fold enrichment (6-mer frequency, TF over GST control) with ELF5. The binding signal with ETV3 is 1.28 fold enrichment (6-mer frequency, TF over GST control); with ETV6, 1.11 fold enrichment (6-mer frequency, TF over GST control).

CAATTC: the binding signal in the test with ERF was 1.26 fold enrichment (6-mer frequency, TF over GST control); in the test with ETV3L it was 1.27 fold enrichment (6-mer frequency, TF over GST control); in the test with ETS2, 1.24 fold enrichment (6-mer frequency, TF over GST control); in the test with SPDEF, 1.33 fold enrichment (6-mer frequency, TF over GST control); with ETV7, 1.24 fold enrichment (6-mer frequency, TF over GST control); with ELF5, 1.25 fold enrichment (6-mer frequency, TF over GST control). The binding signal with ETV3 is 1.31 fold enrichment (6-mer frequency, TF over GST control); with ETV6, 1.16 fold enrichment (6-mer frequency, TF over GST control).

As for TTAACG, the binding signal with ERF was 1.15 fold enrichment (6-mer frequency, TF over GST control); with ETV3L, 1.17 fold enrichment (6-mer frequency, TF over GST control); with ETS2 it was 1.23 fold enrichment (6-mer frequency, TF over GST control); in the test with SPDEF it was 1.23 fold enrichment (6-mer frequency, TF over GST control); in the test with ETV7, 1.13 fold enrichment (6-mer frequency, TF over GST control); with ELF5, 1.14 fold enrichment (6-mer frequency, TF over GST control). In addition, the binding signal with ETV3 is 1.16 fold enrichment (6-mer frequency, TF over GST control); with ETV6, 1.17 fold enrichment (6-mer frequency, TF over GST control).

As for ACTAAT, the binding signal with ERF was 1.27 fold enrichment (6-mer frequency, TF over GST control); with ETV3L it was 1.24 fold enrichment (6-mer frequency, TF over GST control); in the test with ETS2, 1.28 fold enrichment (6-mer frequency, TF over GST control); with SPDEF, 1.21 fold enrichment (6-mer frequency, TF over GST control); in the test with ETV7 it was 1.45 fold enrichment (6-mer frequency, TF over GST control); with ELF5, 1.27 fold enrichment (6-mer frequency, TF over GST control). The binding signal in the test with ETV3 was 1.12 fold enrichment (6-mer frequency, TF over GST control); with ETV6, 1.31 fold enrichment (6-mer frequency, TF over GST control).

On to AACCTC, for which the binding signal is 1.26 fold enrichment (6-mer frequency, TF over GST control) with ERF; 1.24 fold enrichment (6-mer frequency, TF over GST control) with ETV3L; 1.18 fold enrichment (6-mer frequency, TF over GST control) in the test with ETS2; 1.07 fold enrichment (6-mer frequency, TF over GST control) with SPDEF; 1.26 fold enrichment (6-mer frequency, TF over GST control) with ETV7; 1.17 fold enrichment (6-mer frequency, TF over GST control) with ELF5. The binding signal is 1.2 fold enrichment (6-mer frequency, TF over GST control) with ETV3 and 1.16 fold enrichment (6-mer frequency, TF over GST control) in the test with ETV6.

Turning to GGGCCT, the binding signal in the test with ERF is 1.37 fold enrichment (6-mer frequency, TF over GST control); in the test with ETV3L it was 1.21 fold enrichment (6-mer frequency, TF over GST control); with ETS2, 1.21 fold enrichment (6-mer frequency, TF over GST control); with SPDEF, 1.24 fold enrichment (6-mer frequency, TF over GST control); with ETV7, 1.24 fold enrichment (6-mer frequency, TF over GST control); in the test with ELF5, 1.17 fold enrichment (6-mer frequency, TF over GST control). Also, the binding signal was 1.21 fold enrichment (6-mer frequency, TF over GST control) with ETV3 and 1.21 fold enrichment (6-mer frequency, TF over GST control) with ETV6.
